One experiment relates to CRL-7250. Nature of the experiment: Cytotoxic Profiling of Annotated Libraries Using Quantitative High-Throughput Screening (AID 1296008). The note with it: Five cell lines viability, CellTiter-Glo ATP luminescence, 48-72 h; max response: stronger effect = lower value. In a few lines: (§1)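 Compounds were pin-transferred onto cells and incubated 48 or 72 hr at 37 degree Celsius, 95% humidity. CellTiter-Glo was added, plates sat 10 min at room temperature, then ATP-coupled luminescence was imaged as the viability read-out.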
In general terms: Cellular ATP, detected with luciferase, serves as a proxy for viable cell number.

A further experiment concerns HEK293. The experiment is described as above. The note with it: Five cell lines viability, CellTiter-Glo ATP luminescence, 48-72 h; max response: stronger effect = lower value. In a few lines:
as §1

The subject of experiment [1] is HaCat. The experiment is described as above. The note with it: Five cell lines viability, CellTiter-Glo ATP luminescence, 48-72 h; max response: stronger effect = lower value. In a few lines: as §1
The subject of a further experiment is NIH3T3. The experiment is described as above. Conditions: Five cell lines viability, CellTiter-Glo ATP luminescence, 48-72 h; max response: stronger effect = lower value. The procedure, abridged:
as §1

For a further experiment, the system named is MCC-13. Nature of the experiment: qHTS assay to identify novel small-molecules to repurpose for Merkel cell carcinoma treatment (AID 1296009). The note with it: MCC and control cell lines, CellTiter-Glo viability, 72 h; series mostly up to 46 µM. The procedure, abridged:
(§2)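 Luminescence from CellTiter-Glo, read 10 min after addition at room temperature, reported viability following a 72 hr, 37 degree celsius treatment with NPC or MIPE compounds in titration; values normalized to plate controls.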
A general note: In qHTS, concentration-response curves come from the screen itself.

The test system of another experiment is MCC-26. The experiment is described as above. The note with it: MCC and control cell lines, CellTiter-Glo viability, 72 h; series mostly up to 46 µM. In a few lines:
as §2

The subject of the next experiment is MKL-1. Described as above. Conditions: MCC and control cell lines, CellTiter-Glo viability, 72 h; series mostly up to 46 µM. The procedure, abridged:
as §2

The next experiment relates to KB-3-1. Nature of the experiment: Cytotoxic Profiling of Annotated Libraries Using Quantitative High-Throughput Screening (AID 1296008). The note with it: Five cell lines viability, CellTiter-Glo ATP luminescence, 48-72 h; max response: stronger effect = lower value. In a few lines:
as §1

Experiment [2] relates to HACAT. As to the kind of experiment: qHTS assay to identify novel small-molecules to repurpose for Merkel cell carcinoma treatment (AID 1296009). Conditions: MCC and control cell lines, CellTiter-Glo viability, 72 h; series mostly up to 44.8 µM. In a few lines:
as §2

The next experiment deals with HEK293T. The description is as above. The note with it: MCC and control cell lines, CellTiter-Glo viability, 72 h; at 44.8 µM (top of the series) unless noted. In a few lines: as §2

Several values for one entry are separate records, joined by “and”; a condition that tells them apart may be missing. Identical values can stand only once. Records with an inconclusive call do not appear. Where a structure was tested more than once in an assay, its records may differ in their call. Activity calls are given as the source filed them. Calls follow the shape of the dose curve; as a rule, active = well fitted inhibition curve with a large enough effect; inconclusive = small, poorly fitted or top-dose-only effect; inactive = flat fitted curve, though single readings scatter.
% is scaled to controls: 0 for no effect and ±100 for the full control effect; potency is read from the fitted curve at half-maximal effect.
Also: nearly all actives have a fitted effect of over 60% in size.

`NC(=O)NO`: the Potency is 13.2 µM (active) in the experiment on CRL-7250; 0.0526 µM (active) in the experiment with HEK293; 18.7 µM (active) in the experiment on NIH3T3; “inactive and 2.96 µM (active)” with MCC-13; “inactive and 10.5 µM (active)” in the experiment with MCC-26. The figures for the max response in the experiment with HEK293, in the experiment with HaCat [1] and in the experiment with NIH3T3 were 4.27% (inactive), -18.6% (inactive) and 2.15% (inactive), respectively. Further, the Potency entry in the experiment on MKL-1 is “inactive”.

Take `COc1cc2nc(N(C)CCCNC(=O)C3CCCO3)nc(N)c2cc1OC` (stereo not drawn): the max response with CRL-7250 was -3.88% (inactive); in the experiment with HEK293, 0.95% (inactive); in the experiment with HaCat [1], -0.905% (inactive) and -4.65% (inactive); in the experiment with KB-3-1, 9.19% (inactive) and 1.98% (inactive). Moreover, in the experiment on NIH3T3, the compound was classed as inactive. For the same compound, the Potency result with MCC-13, in the experiment on MCC-26 and with MKL-1 was “inactive” throughout.

As for `Cc1ccccc1N1C(=O)c2cc(S(N)(=O)=O)c(Cl)cc2NC1C` (stereo not drawn), the max response with CRL-7250 was -4.5% (inactive); in the experiment with HaCat [1], 0.851% (inactive); in the experiment with KB-3-1, 2.47% (inactive) and -15% (inactive) and -2.37% (inactive); in the experiment with NIH3T3 it was 4.24% (inactive). Also, the result with HEK293, with HaCat [1], with NIH3T3, in the experiment on HACAT [2] and with HEK293T was inactive. Besides, the Potency result with MCC-13, in the experiment on MCC-26 and in the experiment with MKL-1 was “inactive” throughout.

For the compound `O=C(CCCN1CCC(O)(c2ccc(Cl)cc2)CC1)c1ccc(F)cc1`, the max response in the experiment on CRL-7250 is -7.49% (inactive) and -12% (inactive); in the experiment on HaCat [1], 2.18% (inactive); with KB-3-1, 1.13% (inactive). Moreover, the Potency was 18.8 µM (active) with HEK293 and 21.1 µM (active) in the experiment on NIH3T3. In addition, the result in the experiment with HaCat [1], in the experiment with NIH3T3 and with HACAT [2] was inactive. Moreover, the Potency result in the experiment on MCC-13, in the experiment with MCC-26 and in the experiment on MKL-1 was “inactive” throughout.

For `CCOC(=O)Nc1ccc(NCc2ccc(F)cc2)nc1N`, the max response in the experiment with CRL-7250 is -7.5% (inactive) and -7.01% (inactive); in the experiment with HEK293, -4.26% (inactive); in the experiment on HaCat [1], -2.04% (inactive) and -3.24% (inactive); in the experiment on KB-3-1 it was -2.17% (inactive) and -13.9% (inactive) and -5.9% (inactive); with NIH3T3, 4.91% (inactive). Also, the result with NIH3T3 was inactive. The Potency result with MCC-13, in the experiment on MCC-26 and in the experiment on MKL-1 was “inactive” in each case.

Take `CN(C)CCOC(c1ccccc1)c1ccccc1`: the max response with CRL-7250 is -3.47% (inactive) and -12.2% (inactive); in the experiment on KB-3-1, 4.19% (inactive) and -2.75% (inactive). The call in the experiment on HEK293, with HaCat [1], with KB-3-1, with NIH3T3, in the experiment with HACAT [2] and with HEK293T was inactive. For the same compound, the Potency result in the experiment on MCC-13 and in the experiment on MKL-1 was “inactive” throughout.

On to `CC(C)Cc1ccc(C(C)C(=O)O)cc1` (stereo not drawn), for which the max response with CRL-7250 was -13.3% (inactive) and 3.74% (inactive); in the experiment with HEK293, 1.58% (inactive) and -3.42% (inactive); in the experiment on HaCat [1], -14.1% (inactive); with KB-3-1, 1.49% (inactive) and -2.93% (inactive); with NIH3T3, 2.78% (inactive). Moreover, the call with HaCat [1], with NIH3T3 and in the experiment on HACAT [2] was inactive. In addition, the Potency result in the experiment on MCC-13 and with MKL-1 was “inactive” in each case.

For the compound `CCN1CCCC1CNC(=O)c1cc(S(=O)(=O)CC)c(N)cc1OC` (stereo not drawn), the compound was classed as inactive in the experiment with CRL-7250, in the experiment with HaCat [1], with NIH3T3 and with HACAT [2]. The max response was -9.52% (inactive) and 2.43% (inactive) in the experiment on HEK293; -3.32% (inactive) in the experiment with HaCat [1]; 8.59% (inactive) in the experiment on KB-3-1; 4.99% (inactive) in the experiment on NIH3T3. The Potency entry in the experiment with MCC-13, in the experiment with MCC-26 and with MKL-1 was “inactive” throughout.

For `O=C1Cc2cc(CCN3CCN(c4nsc5ccccc45)CC3)c(Cl)cc2N1`, the max response in the experiment with CRL-7250 is -1.82% (inactive) and -0.528% (inactive); in the experiment on HaCat [1], -2.23% (inactive) and 4.15% (inactive); in the experiment with NIH3T3, -14.8% (inactive) and 4.36% (inactive). For the same compound, in the experiment on HEK293, the Potency was 16.8 µM (active). For the same compound, the result in the experiment on HaCat [1], with NIH3T3 and with HACAT [2] was inactive. For the same compound, the Potency entry in the experiment with MCC-13 and with MCC-26 was “inactive” throughout.

For `CC(C)NCC(O)COc1ccc(CCOCC2CC2)cc1` (stereo not drawn), the max response is -5.76% (inactive) in the experiment with CRL-7250; -0.0868% (inactive) and -3.99% (inactive) in the experiment with HEK293; 2.43% (inactive) in the experiment on HaCat [1]; 2.13% (inactive) and -7.76% (inactive) in the experiment with NIH3T3. Besides, the compound was classed as inactive in the experiment on HaCat [1] and with HACAT [2]. Also, the Potency result with MCC-13, in the experiment on MCC-26 and in the experiment on MKL-1 was “inactive” in each case.

As to `CN1C2CCC1CC(OC(=O)C(CO)c1ccccc1)C2` (stereo not drawn), the max response in the experiment with CRL-7250 is -10.2% (inactive); in the experiment with HEK293, 0.412% (inactive); in the experiment with KB-3-1, 0.626% (inactive); with NIH3T3 it was -0.822% (inactive). The compound was called inactive in the experiment with HaCat [1] and in the experiment with HACAT [2]. Moreover, the Potency entry in the experiment on MCC-13 and in the experiment with MKL-1 was “inactive” in each case.

With `Nc1nnc(-c2cccc(Cl)c2Cl)c(N)n1`, the max response in the experiment with CRL-7250 is -7.91% (inactive) and -8.11% (inactive); with HEK293, -5.08% (inactive) and 0.349% (inactive); in the experiment with KB-3-1, 6.78% (inactive) and 8.12% (inactive). In addition, the outcome in the experiment on HaCat [1], with NIH3T3 and in the experiment with HACAT [2] was inactive. Moreover, the Potency entry in the experiment on MCC-13, with MCC-26 and in the experiment on MKL-1 was “inactive” throughout.

For `O=C1c2c(O)ccc(O)c2C(=O)c2c(NCCNCCO)ccc(NCCNCCO)c21`, the Potency in the experiment on CRL-7250 is 4.18 µM (active) and 1.68 µM (active); in the experiment with HEK293 it was 37.2 nM (active) and 15 nM (active); in the experiment on HaCat [1], 0.264 µM (active); with KB-3-1, 0.296 µM (active); with NIH3T3 it was 59 nM (active) and 21.1 nM (active); with MCC-13, 935 nM (active) and 750 nM (active). The Potency was 1.87 µM (active) and 596 nM (active) in the experiment with MCC-26; 105 nM (active) and 6 nM (active) in the experiment on MKL-1.

For `Nc1ccn([C@H]2CC[C@@H](CO)O2)c(=O)n1`, the max response in the experiment on CRL-7250 was -6.37% (inactive) and 1.28% (inactive); in the experiment on HaCat [1], -8.68% (inactive); in the experiment on NIH3T3, -7.7% (inactive) and 2.02% (inactive). Further, the outcome in the experiment on HEK293, with HaCat [1], with HACAT [2] and with HEK293T was inactive. The Potency result in the experiment with MCC-13, in the experiment on MCC-26 and with MKL-1 was “inactive” in each case.
